# Test results from article PMC7862700, “An all-to-all approach to the identification of sequence-specific readers for epigenetic DNA modifications on cytosine”.
# Assays:
# Assay in all cases: DAPPL (digital affinity profiling via proximity ligation, sequencing); 10 mM Tris-HCl pH 7.5, 50 mM NaCl, 1 mM DTT, 4% glycerol, room temperature, 30 min; GST-TFs on glutathione beads, 16-mer random dsDNA library, 0.1% formaldehyde crosslink after washing; high values mean tight binding
# [1] = target: T1, FEV (Homo sapiens, UniProt Q99581 1-238); details: protein: recombinant; tags: N-terminal GST; dsDNA, one strand shown
# T1 sequence: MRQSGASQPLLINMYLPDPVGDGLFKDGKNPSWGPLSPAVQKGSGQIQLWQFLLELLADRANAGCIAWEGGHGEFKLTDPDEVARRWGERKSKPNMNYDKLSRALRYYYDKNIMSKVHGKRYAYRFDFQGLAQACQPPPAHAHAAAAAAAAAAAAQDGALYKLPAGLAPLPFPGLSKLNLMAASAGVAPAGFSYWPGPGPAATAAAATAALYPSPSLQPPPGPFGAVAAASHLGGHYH
# How it was run: (§1)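 Yeast served to express human transcription factors as GST fusions, which were then captured on glutathione beads and labelled with DNA barcodes. Pooled with a tag-only sample, they were incubated with 200 nmole of a 16-mer random double-stranded DNA library for 30 min at room temperature in Tris/NaCl/DTT/glycerol buffer, washed, crosslinked with 0.1% formaldehyde, ligated by proximity, amplified by PCR and sequenced. Dividing each hexamer's read frequency for a factor by its frequency for the tag-only sample gives the binding signal.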
# [2] = target: ETV5 (Homo sapiens, UniProt P41161 1-510); details: protein: recombinant; tags: N-terminal GST; dsDNA, one strand shown
# ETV5, sequence (P41161 whole entry): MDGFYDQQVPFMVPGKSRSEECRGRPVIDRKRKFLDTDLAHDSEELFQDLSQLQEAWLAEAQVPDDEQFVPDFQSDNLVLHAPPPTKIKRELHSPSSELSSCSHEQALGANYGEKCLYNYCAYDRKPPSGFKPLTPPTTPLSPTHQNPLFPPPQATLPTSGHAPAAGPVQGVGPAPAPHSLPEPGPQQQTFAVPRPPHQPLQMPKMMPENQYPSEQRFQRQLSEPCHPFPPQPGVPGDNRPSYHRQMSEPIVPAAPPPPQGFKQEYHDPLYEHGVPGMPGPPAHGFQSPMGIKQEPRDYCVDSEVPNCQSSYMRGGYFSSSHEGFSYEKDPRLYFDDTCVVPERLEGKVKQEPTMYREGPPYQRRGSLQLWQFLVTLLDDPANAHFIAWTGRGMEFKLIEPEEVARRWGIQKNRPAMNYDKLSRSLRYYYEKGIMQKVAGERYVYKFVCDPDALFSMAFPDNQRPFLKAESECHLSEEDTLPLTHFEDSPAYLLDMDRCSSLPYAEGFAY
# How it was run: as §1
# [3] = target: HSF1 (Homo sapiens, UniProt Q00613 1-529); details: protein: recombinant; tags: N-terminal GST; chain copies: 3; dsDNA, one strand shown
# HSF1, sequence (Q00613 whole entry): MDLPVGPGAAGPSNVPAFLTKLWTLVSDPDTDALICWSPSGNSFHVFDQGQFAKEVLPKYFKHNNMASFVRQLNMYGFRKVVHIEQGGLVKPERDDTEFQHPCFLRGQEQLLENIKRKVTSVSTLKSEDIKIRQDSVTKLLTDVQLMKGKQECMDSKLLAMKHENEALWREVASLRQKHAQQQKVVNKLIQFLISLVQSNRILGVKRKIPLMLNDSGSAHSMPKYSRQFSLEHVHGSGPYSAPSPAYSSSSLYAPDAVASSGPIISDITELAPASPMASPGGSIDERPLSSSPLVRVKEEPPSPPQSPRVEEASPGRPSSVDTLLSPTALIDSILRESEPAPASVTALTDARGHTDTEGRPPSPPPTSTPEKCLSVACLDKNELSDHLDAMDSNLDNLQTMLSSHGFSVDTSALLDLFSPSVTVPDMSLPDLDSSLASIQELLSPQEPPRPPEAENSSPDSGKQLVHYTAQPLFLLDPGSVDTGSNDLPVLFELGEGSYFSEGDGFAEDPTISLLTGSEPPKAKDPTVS
# How it was run: as §1
# [4] = target: T2, SPIC (Homo sapiens, UniProt Q8N5J4 1-248); details: protein: recombinant; tags: N-terminal GST; dsDNA, one strand shown
# T2 sequence: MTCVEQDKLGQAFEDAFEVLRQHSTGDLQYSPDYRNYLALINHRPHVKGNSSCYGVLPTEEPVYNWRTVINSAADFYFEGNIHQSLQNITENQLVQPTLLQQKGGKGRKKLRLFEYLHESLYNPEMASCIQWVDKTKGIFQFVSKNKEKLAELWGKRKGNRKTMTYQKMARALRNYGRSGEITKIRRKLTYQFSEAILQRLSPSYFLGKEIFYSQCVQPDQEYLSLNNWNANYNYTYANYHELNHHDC
# How it was run: as §1
# [5] = target: ELF4 (Homo sapiens, UniProt Q99607 1-663); details: protein: recombinant; tags: N-terminal GST; dsDNA, one strand shown
# ELF4, sequence (Q99607 whole entry): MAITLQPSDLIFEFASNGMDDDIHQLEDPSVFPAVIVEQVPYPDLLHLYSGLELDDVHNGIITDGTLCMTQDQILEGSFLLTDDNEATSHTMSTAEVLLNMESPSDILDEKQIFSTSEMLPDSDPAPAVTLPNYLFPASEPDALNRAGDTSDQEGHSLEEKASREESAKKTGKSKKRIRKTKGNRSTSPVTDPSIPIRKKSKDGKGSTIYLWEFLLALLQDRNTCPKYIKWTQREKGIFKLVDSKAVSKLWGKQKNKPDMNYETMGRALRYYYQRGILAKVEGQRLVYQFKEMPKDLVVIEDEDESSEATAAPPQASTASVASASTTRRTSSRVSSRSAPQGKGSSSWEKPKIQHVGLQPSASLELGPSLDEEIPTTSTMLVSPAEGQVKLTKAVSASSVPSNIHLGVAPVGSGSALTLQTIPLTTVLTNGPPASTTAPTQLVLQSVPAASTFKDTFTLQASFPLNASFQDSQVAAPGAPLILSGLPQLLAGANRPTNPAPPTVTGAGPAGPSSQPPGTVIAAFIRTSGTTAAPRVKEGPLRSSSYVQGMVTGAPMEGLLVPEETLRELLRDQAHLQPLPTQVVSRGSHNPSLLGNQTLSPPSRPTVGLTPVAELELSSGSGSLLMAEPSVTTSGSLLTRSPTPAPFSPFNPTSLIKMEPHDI
# How it was run: as §1
# [6] = target: T3, ELK4 (Homo sapiens, UniProt P28324-2 1-405); details: protein: recombinant; tags: N-terminal GST; dsDNA, one strand shown
# T3 sequence: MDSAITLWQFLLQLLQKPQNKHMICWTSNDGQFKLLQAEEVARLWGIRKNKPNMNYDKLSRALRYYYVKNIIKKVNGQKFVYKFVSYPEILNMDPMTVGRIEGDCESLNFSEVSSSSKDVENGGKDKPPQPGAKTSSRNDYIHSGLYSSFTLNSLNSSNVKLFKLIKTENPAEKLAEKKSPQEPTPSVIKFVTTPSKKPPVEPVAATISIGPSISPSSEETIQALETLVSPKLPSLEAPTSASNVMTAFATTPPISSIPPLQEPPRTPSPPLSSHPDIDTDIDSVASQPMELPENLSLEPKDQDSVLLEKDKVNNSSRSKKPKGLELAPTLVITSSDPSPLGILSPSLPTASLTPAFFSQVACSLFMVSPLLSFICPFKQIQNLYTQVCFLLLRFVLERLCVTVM
# How it was run: as §1
# [7] = target: T4, ETV2 (Homo sapiens, UniProt O00321 1-342); details: protein: recombinant; tags: N-terminal GST; dsDNA, one strand shown
# T4 sequence: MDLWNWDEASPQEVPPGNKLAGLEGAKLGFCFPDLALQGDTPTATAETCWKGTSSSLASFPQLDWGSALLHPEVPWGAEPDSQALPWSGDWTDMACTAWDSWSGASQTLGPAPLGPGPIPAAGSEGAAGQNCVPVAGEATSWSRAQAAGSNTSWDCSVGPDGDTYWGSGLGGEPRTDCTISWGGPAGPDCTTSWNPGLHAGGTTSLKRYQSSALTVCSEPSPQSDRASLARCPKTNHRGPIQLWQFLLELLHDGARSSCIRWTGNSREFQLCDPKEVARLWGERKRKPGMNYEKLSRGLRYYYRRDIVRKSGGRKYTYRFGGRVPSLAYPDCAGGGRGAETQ
# How it was run: as §1
# [8] = target: T5, ELF3 (Homo sapiens, UniProt P78545 1-371); details: protein: recombinant; tags: N-terminal GST; dsDNA, one strand shown
# T5 sequence: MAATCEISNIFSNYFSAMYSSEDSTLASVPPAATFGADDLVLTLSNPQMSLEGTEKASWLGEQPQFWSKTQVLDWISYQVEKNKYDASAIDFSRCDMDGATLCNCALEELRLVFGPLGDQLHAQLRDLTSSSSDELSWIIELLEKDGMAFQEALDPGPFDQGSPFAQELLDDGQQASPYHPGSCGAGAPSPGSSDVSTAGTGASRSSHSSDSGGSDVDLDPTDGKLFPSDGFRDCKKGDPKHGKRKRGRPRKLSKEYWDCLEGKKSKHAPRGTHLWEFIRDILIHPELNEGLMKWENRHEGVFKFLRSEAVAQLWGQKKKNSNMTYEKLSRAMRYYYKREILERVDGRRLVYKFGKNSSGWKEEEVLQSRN
# How it was run: as §1
# [9] = target: CRX (Homo sapiens, UniProt O43186 1-299); details: protein: recombinant; tags: N-terminal GST; dsDNA, one strand shown
# CRX, sequence (O43186 whole entry): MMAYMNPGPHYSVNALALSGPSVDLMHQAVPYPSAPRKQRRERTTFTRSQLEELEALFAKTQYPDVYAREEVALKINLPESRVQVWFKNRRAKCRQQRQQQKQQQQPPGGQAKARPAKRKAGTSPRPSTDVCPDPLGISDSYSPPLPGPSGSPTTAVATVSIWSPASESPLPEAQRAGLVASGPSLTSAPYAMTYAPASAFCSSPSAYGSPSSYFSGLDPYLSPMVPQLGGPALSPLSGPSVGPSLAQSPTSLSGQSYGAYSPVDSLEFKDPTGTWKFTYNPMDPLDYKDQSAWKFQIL
# How it was run: as §1
# [10] = target: ETV1 (Homo sapiens, UniProt P50549 1-477); details: protein: recombinant; tags: N-terminal GST; dsDNA, one strand shown
# ETV1, sequence (P50549 whole entry): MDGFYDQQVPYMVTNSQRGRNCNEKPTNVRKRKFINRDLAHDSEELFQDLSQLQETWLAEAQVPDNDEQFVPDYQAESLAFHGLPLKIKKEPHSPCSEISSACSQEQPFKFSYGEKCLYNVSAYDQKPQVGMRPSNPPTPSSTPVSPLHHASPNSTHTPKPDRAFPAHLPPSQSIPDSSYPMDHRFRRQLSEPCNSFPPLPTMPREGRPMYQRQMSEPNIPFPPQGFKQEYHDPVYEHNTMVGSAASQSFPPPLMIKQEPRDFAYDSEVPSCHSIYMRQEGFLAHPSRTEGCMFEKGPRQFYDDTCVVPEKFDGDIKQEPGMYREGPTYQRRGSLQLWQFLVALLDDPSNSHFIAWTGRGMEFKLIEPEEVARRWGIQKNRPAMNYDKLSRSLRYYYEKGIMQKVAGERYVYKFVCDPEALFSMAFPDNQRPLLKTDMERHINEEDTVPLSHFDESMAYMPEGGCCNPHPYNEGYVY
# How it was run: as §1
# [11] = target: T6, ERF (Homo sapiens, UniProt P50548 1-548); details: protein: recombinant; tags: N-terminal GST; dsDNA, one strand shown
# T6 sequence: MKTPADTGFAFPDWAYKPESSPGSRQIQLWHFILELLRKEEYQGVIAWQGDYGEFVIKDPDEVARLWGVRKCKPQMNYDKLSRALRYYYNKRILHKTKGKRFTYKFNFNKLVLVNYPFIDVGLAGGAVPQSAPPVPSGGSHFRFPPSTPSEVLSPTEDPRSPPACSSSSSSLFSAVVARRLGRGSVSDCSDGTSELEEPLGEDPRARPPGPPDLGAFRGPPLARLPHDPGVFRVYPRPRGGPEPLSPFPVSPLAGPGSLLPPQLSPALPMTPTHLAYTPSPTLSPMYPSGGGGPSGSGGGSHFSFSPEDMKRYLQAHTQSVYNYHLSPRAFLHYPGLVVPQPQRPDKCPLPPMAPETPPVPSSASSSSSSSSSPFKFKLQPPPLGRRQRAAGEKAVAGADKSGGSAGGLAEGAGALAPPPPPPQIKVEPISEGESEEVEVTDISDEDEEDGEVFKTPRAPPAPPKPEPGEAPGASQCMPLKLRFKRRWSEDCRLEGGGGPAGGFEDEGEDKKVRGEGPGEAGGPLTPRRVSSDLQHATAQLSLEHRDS
# How it was run: as §1
# [12] = target: T7, ETV3L (Homo sapiens, UniProt Q6ZN32 1-361); details: protein: recombinant; tags: N-terminal GST; dsDNA, one strand shown
# T7 sequence: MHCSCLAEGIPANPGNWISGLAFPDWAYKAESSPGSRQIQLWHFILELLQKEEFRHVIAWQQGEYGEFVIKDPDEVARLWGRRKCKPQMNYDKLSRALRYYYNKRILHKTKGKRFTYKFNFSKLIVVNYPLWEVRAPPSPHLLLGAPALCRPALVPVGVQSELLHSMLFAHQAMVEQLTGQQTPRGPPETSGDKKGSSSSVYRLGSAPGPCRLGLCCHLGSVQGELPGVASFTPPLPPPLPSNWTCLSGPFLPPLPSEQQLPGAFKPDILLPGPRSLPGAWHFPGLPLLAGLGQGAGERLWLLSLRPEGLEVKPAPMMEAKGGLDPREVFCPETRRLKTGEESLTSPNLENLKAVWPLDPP
# How it was run: as §1
# [13] = target: T8, ETS2 (Homo sapiens, UniProt P15036 1-469); details: protein: recombinant; tags: N-terminal GST; dsDNA, one strand shown
# T8 sequence: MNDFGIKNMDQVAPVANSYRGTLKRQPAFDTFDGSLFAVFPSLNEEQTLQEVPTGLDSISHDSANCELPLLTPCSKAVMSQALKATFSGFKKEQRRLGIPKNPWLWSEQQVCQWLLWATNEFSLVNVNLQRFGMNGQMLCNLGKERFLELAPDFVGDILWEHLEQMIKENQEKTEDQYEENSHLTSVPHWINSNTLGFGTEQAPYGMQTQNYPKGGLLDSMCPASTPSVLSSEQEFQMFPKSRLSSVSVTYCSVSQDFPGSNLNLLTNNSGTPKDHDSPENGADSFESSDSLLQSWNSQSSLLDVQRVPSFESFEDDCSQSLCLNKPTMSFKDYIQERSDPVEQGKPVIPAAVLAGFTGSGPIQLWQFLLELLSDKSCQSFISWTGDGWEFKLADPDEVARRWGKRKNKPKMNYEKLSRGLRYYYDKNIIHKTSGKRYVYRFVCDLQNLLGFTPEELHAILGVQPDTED
# How it was run: as §1
# [14] = target: T9, SPDEF (Homo sapiens, UniProt O95238 1-335); details: protein: recombinant; tags: N-terminal GST; dsDNA, one strand shown
# T9 sequence: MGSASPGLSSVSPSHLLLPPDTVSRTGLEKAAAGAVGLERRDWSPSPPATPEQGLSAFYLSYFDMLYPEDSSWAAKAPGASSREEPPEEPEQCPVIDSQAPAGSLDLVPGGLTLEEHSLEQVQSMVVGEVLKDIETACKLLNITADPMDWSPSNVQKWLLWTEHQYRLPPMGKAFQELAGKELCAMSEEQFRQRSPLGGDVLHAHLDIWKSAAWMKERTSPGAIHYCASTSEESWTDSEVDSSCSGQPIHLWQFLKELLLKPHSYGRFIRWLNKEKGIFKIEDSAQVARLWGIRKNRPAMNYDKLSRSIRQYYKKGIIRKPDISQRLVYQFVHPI
# How it was run: as §1
# [15] = target: T10, ETV7 (Homo sapiens, UniProt Q9Y603 1-341); details: protein: recombinant; tags: N-terminal GST; dsDNA, one strand shown
# T10 sequence: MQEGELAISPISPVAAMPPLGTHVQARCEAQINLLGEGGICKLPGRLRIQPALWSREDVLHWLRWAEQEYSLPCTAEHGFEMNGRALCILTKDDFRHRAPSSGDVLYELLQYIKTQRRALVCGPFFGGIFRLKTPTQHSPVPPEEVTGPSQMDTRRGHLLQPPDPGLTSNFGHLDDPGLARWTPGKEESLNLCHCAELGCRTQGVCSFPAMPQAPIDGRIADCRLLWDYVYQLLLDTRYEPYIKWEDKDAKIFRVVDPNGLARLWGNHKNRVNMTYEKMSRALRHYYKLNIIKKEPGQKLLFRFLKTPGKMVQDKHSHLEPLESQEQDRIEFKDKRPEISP
# How it was run: as §1
# [16] = target: T11, ELF5 (Homo sapiens, UniProt Q9UKW6-2 1-255); details: protein: recombinant; tags: N-terminal GST; dsDNA, one strand shown
# T11 sequence: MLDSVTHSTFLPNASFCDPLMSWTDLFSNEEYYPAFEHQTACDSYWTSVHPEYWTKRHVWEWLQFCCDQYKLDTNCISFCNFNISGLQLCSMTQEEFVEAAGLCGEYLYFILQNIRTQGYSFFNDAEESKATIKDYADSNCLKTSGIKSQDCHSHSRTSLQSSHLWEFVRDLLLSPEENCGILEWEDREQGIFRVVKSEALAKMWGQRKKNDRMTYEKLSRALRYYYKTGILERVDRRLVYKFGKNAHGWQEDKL
# How it was run: as §1
# [17] = target: T12, ETV3 (Homo sapiens, UniProt P41162-2 1-143); details: protein: recombinant; tags: N-terminal GST; dsDNA, one strand shown
# T12 sequence: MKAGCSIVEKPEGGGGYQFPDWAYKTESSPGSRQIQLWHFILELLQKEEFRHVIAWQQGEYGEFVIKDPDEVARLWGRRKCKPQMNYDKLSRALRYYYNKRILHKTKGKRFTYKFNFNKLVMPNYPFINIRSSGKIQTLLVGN
# How it was run: as §1
# [18] = target: ETV6 (Homo sapiens, UniProt P41212 1-452); details: protein: recombinant; tags: N-terminal GST; dsDNA, one strand shown
# ETV6, sequence (P41212 whole entry): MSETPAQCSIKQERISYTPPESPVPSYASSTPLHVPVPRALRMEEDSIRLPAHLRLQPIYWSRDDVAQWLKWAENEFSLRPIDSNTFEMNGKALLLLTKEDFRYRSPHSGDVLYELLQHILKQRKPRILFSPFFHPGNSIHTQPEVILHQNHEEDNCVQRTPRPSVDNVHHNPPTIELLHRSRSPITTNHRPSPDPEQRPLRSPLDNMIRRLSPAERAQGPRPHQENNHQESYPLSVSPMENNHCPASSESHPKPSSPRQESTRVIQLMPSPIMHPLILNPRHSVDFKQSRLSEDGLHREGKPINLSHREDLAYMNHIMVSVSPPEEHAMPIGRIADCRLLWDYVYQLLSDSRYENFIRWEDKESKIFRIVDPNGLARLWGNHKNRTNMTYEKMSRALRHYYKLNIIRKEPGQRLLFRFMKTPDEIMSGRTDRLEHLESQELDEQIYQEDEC
# How it was run: as §1
sequence,measurement,setting,value
AACTTT,binding signal,[1],"1.18 fold enrichment (6-mer frequency, TF over GST control)"
same,binding signal,[2],"1.19 fold enrichment (6-mer frequency, TF over GST control)"
same,binding signal,[3],"1.68 fold enrichment (6-mer frequency, TF over GST control)"
same,binding signal,[4],"1.45 fold enrichment (6-mer frequency, TF over GST control)"
same,binding signal,[5],"1.19 fold enrichment (6-mer frequency, TF over GST control)"
same,binding signal,[6],"1.32 fold enrichment (6-mer frequency, TF over GST control)"
same,binding signal,[7],"1.3 fold enrichment (6-mer frequency, TF over GST control)"
same,binding signal,[8],"1.33 fold enrichment (6-mer frequency, TF over GST control)"
same,binding signal,[9],"1.27 fold enrichment (6-mer frequency, TF over GST control)"
same,binding signal,[10],"1.23 fold enrichment (6-mer frequency, TF over GST control)"
same,binding signal,[11],"1.27 fold enrichment (6-mer frequency, TF over GST control)"
same,binding signal,[12],"1.26 fold enrichment (6-mer frequency, TF over GST control)"
same,binding signal,[13],"1.2 fold enrichment (6-mer frequency, TF over GST control)"
same,binding signal,[14],"1.17 fold enrichment (6-mer frequency, TF over GST control)"
same,binding signal,[15],"1.2 fold enrichment (6-mer frequency, TF over GST control)"
same,binding signal,[16],"1.3 fold enrichment (6-mer frequency, TF over GST control)"
same,binding signal,[17],"1.4 fold enrichment (6-mer frequency, TF over GST control)"
same,binding signal,[18],"1.22 fold enrichment (6-mer frequency, TF over GST control)"
